This note sets out measurements from PubChem BioAssay (NCATS).

Inconclusive results are not listed. Unmarked numbers belong to inactive results. Calls of active or inactive are those of the source. The call rests on the fitted dose curve; in most records, active means well fitted curve in the direction sought with a large enough effect; inconclusive means small, poorly fitted or top-dose-only effect, or another doubt; inactive means no such curve, though single readings can be large; an effect the other way counts as inactive or inconclusive.

A short description of experiment [1]: Quantitative highthroughput screen to assess conditional lethalithy of NOMO1 cells grown in RPMI1640 with untreated serum (RPMI+s) (AID 1963876). Further: nearly all actives have a fitted effect of over 35% in size.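 On viability: 100% = DMSO wells and 0% = empty wells without cells.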 The method, boiled down: (§1)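 Each medium arm—HPLM with 10% dialyzed FBS, or RPMI1640 with 5 mM glucose and 10% untreated or dialyzed FBS—was screened against an 11-point, 3-fold compound titration for 48 h at 37 °C, with CellTiter-Glo luminescence as endpoint.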

The nature of experiment [2]: Quantitative highthroughput screen to assess conditional lethalithy of P12 Ichikawa cells grown in RPMI1640 with dialyzed fetal bovine serum (RPMI+ds) (AID 1963880). Further: nearly all actives have a fitted effect of over 35% in size.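 On viability: 100% = DMSO wells and 0% = empty wells on each plate.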 The conditions noted are these: Potency: P12-Ichikawa viability. The method, boiled down: as §1
The nature of experiment [3]: Quantitative highthroughput screen to assess conditional lethalithy of P12 Ichikawa cells grown in RPMI1640 with untreated serum (RPMI+s) (AID 1963881). Further: nearly all actives have a fitted effect of over 35% in size.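 On viability: series mostly up to about 46 µM; 100% = DMSO wells and 0% = empty wells without cells.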 Conditions: Potency: viability. The method, boiled down: as §1
Experiment [4] in a line: Quantitative highthroughput screen to assess conditional lethalithy of SEM cells grown in RPMI1640 with dialyzed fetal bovine serum (RPMI+ds) (AID 1963884). Further: nearly all actives have a fitted effect of over 35% in size.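 On viability: series mostly up to about 46 µM; 100% = DMSO control wells and 0% = empty wells without cells.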 Put shortly:
as §1

The nature of experiment [5]: Quantitative highthroughput screen to assess conditional lethalithy of P12 Ichikawa cells grown in Human Plasma-Like Medium with dialyzed fetal bovine serum (HPLM+ds) (AID 1963879). Further: nearly all actives have a fitted effect of over 35% in size. On viability: series mostly up to about 46 µM. Conditions: Potency: viability. The method, boiled down:
as §1

The nature of experiment [6]: Quantitative highthroughput screen to assess conditional lethalithy of SEM cells grown in Human Plasma-Like Medium with dialyzed fetal bovine serum (HPLM+ds) (AID 1963882). Further: nearly all actives have a fitted effect of over 35% in size. On viability: series mostly up to about 46 µM. Put shortly:
as §1

Experiment [7] can be described thus: Cellular viability qHTS for adrenocortical cancer (ACC) cell line SW-13 (AID 1963989). Further: nearly all actives have a fitted effect of over 65% in size.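 On activity (max response): cells grown in serum-free medium with ITS supplement; on the % scale 0 is the no-effect control and ±100 the full control effect.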 The conditions noted are these: SW-13 ACC cells viability, CellTiter-Glo, 48 h; activity (max response): hits give low values. The method, boiled down: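 Compound titrations (up to 46 uM final, in DMSO) were applied to SW-13 cells for 48 h at 37C/5% CO2. Reading used CellTiter-Glo after 20 min at room temperature; fitted curves yielded IC50 and efficacy.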
(qHTS replaces the single test concentration by a dilution series.)

Experiment [8] can be described thus: Cellular viability qHTS for adrenocortical cancer (ACC) cell line NCI-H295R (AID 1963990). Further: nearly all actives have a fitted effect of over 60% in size. Put shortly:
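Readout: CellTiter-Glo luminescence, 20 min RT. Exposure: 48 h, 37C/5% CO2. Cells: NCI-H295R, ITS-DMEM serum-free. Range: up to 46 uM. Analysis: 4PL fit, IC50 plus efficacy.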

Experiment [9] can be described thus: Quantitative highthroughput screen to assess conditional lethalithy of SEM cells grown in RPMI1640 with unreated serum (RPMI+s) (AID 1963883). Further: nearly all actives have a fitted effect of over 35% in size.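 On viability: 100% = DMSO wells and 0% = empty wells without cells.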 The method, boiled down:
as §1
Potency means the concentration at half of the fitted maximal effect.

For the compound `CO[C@H]1C=CO[C@@]2(C)Oc3c(C)c(O)c4c(O)c(c(C=NN5CCN(C)CC5)c(O)c4c3C2=O)NC(=O)C(C)=CC=C[C@H](C)[C@H](O)[C@@H](C)[C@@H](O)[C@@H](C)[C@H](OC(C)=O)[C@H]1C`, the Potency entry in [1] and in [4] was “inactive” in each case. The Potency in experiment [2] is 2.38 µM (active); in [3] it was 3.78 µM (active).

For `O=C(O)CCC1CCC(c2cc(F)ccc2F)(S(=O)(=O)c2ccc(Cl)cc2)CC1` (configuration not stated), the Potency in experiment [1] was 1.48 µM (active); in [5], 8.33 µM (active); in experiment [2], 14.8 µM (active); in experiment [3], 9.35 µM (active). The Potency entry in [6], in experiment [4] and in experiment [8] was “inactive” throughout. Moreover, the activity (max response) in experiment [7] is -1.6%.

For the compound `C=CC(=O)Nc1cc(NC(=O)c2ccc(C)c(NC(=O)c3ccno3)c2)cc(C(F)(F)F)c1`, the Potency entry in experiment [1], in experiment [5], in [3], in experiment [6] and in [9] was “inactive” each time.

As for `Cc1[nH]c(C=C2C(=O)Nc3ccccc32)c(C)c1CCC(=O)O`, the Potency in experiment [1] is 14.8 µM (active); in experiment [5] it was 9.35 µM (active); in experiment [2], 18.7 µM (active); in experiment [3], 13.2 µM (active).

For the compound `COC[C@@H](c1ccc(C(F)(F)F)cc1)N1CCN(C2(C)CCN(C(=O)c3c(C)ncnc3C)CC2)C[C@H]1C`, the Potency in experiment [1] is 2.35 µM (active). For the same compound, the Potency result in experiment [5], in [2] and in experiment [3] was “inactive” each time. The activity (max response) in experiment [7] was -14.2%.

Take `CC(C)(C)c1[nH]cnc1C=c1[nH]c(=O)c(=Cc2ccccc2)[nH]c1=O`: the Potency in experiment [1] is 0.0068 µM (active); in [5], 0.0061 µM (active); in experiment [2], 0.0108 µM (active); in [3], 0.0086 µM (active); in experiment [4] it was 0.0061 µM (active).

With `Nc1ccc(-c2ccc3ncc4ccc(=O)n(-c5cccc(C(F)(F)F)c5)c4c3c2)cn1`, the Potency is 0.0833 µM (active) in experiment [1], 0.148 µM (active) in experiment [5], 0.708 µM (active) in [7] and 0.126 µM (active) in experiment [8].

Regarding `O=C(NC[C@H](O)CO)c1ccncc1Nc1ccc(I)cc1F`, the Potency was 0.469 µM (active) in experiment [1] and 31.6 µM (active) in experiment [8]. The Potency entry in experiment [5] was “inactive”.

Consider `C#C[C@]1(O)CC[C@@H]2[C@@H]3CCc4cc(O)ccc4[C@H]3CC[C@@]21C`, for which, in [1], the Potency result was “inactive”. Moreover, the results for the Potency in experiment [2], in experiment [6] and in experiment [4] were 16.6 µM (active), 14.8 µM (active) and 11.8 µM (active), respectively.

For the compound `COC(=O)[C@@H]1[C@H]2C[C@@H]3c4[nH]c5ccccc5c4CCN3C[C@@H]2CC[C@@H]1O`, the Potency in experiment [1] is 0.526 µM (active); in [5], 2.96 µM (active); in experiment [2], 5.26 µM (active); in experiment [3] it was 3.32 µM (active). Moreover, the Potency result in [6], in experiment [9] and in experiment [4] was “inactive” each time.

Regarding `O=C(CCc1ccc(O)cc1)c1c(O)cc(O)cc1O[C@@H]1O[C@H](CO)[C@H](O)[C@H](O)[C@H]1O`, the Potency result in experiment [1], in [5], in experiment [2], in experiment [3], in experiment [6] and in [9] was “inactive” in each case.

Consider `CCOC(=O)[C@H]1O[C@H]1C(=O)N[C@@H](CC(C)C)C(=O)NCCC(C)C`, for which the Potency in [1] was 23.5 µM (active). Further, the Potency entry in experiment [5], in [2], in experiment [3], in experiment [9] and in [4] was “inactive” throughout.

As to `CC[C@]12C=CCN3CC[C@@]4(c5cc([C@@]6(C(=O)OC)C[C@H]7C[C@@H](C(C)(F)F)CN(Cc8c6[nH]c6ccccc86)C7)c(OC)cc5N(C)[C@H]4[C@@](O)(C(=O)OC)[C@H]1OC(C)=O)[C@@H]32`, the Potency was 0.0332 µM (active) in experiment [1]; 0.0743 µM (active) in experiment [2]; 0.0264 µM (active) in [3]; 0.0296 µM (active) in experiment [6]; 0.0187 µM (active) in [9]; 0.0332 µM (active) in experiment [4].

On to `CC1(C)O[C@H]2C[C@@H]3[C@H]4CCC5=CC(=O)C=C[C@]5(C)[C@@]4(F)[C@@H](O)C[C@]3(C)[C@]2(C(=O)CO)O1`, for which the Potency in experiment [1] is 9.35 µM (active); in experiment [5], 1.48 µM (active); in experiment [2], 0.264 µM (active); in experiment [3], 0.743 µM (active).

Consider `CC(C)(C(=O)NCC(F)(F)C(F)(F)F)C(=O)N[C@@H]1C(=O)Nc2ccccc2-c2ccccc21`, for which the figures for the Potency in [1], in experiment [5] and in experiment [9] were 0.935 µM (active), 2.64 µM (active) and 16.6 µM (active), respectively. In addition, in experiment [7], the activity (max response) is -5.79%. Moreover, the Potency result in experiment [8] is “inactive”.

Turning to `COc1cc(C(C)=O)ccc1OCCCN1CCC(c2noc3cc(F)ccc23)CC1`, the Potency entry in experiment [1], in experiment [5], in [2], in experiment [3], in experiment [6] and in experiment [9] was “inactive” in each case. For the same compound, the Potency result in [4] and in experiment [8] was “inactive” throughout.

For the compound `Cc1ccc(O)c(C(CCN(C(C)C)C(C)C)c2ccccc2)c1` (configuration not stated), the Potency result in experiment [1], in experiment [5], in experiment [2], in experiment [6], in experiment [9] and in [4] was “inactive” each time. Also, in experiment [8], the Potency result was “inactive”. Besides, the activity (max response) in experiment [7] is 1.99%.

On to `COc1ccc(CCC(=O)c2c(O)cc(O[C@@H]3O[C@H](CO)[C@@H](O)[C@H](O)[C@@H]3O[C@@H]3O[C@@H](C)[C@H](O)[C@@H](O)[C@@H]3O)cc2O)cc1O`, for which, in experiment [1], the Potency is 13.2 µM (active). Also, the Potency result in experiment [3], in [6], in experiment [9] and in experiment [4] was “inactive” each time.

On to `COC1CCC(N(C(=O)C2CCC(C)CC2)c2cc(C3=CCCCC3)sc2C(=O)O)CC1` (configuration not stated), for which the Potency result in [1] and in experiment [8] was “inactive” each time. For the same compound, the results for the Potency in experiment [5] and in experiment [2] were 18.7 µM (active) and 14.8 µM (active), respectively. In [7], the activity (max response) was 0.0132%.
